About 83,000 compounds went through this panel and 20% of them were active in at least one assay; those are over-represented in the sample as a whole.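 In brief: 96-well plates, 48 h treatment, single concentration, percent growth endpoint.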 Activity calls are given as the source filed them. The calls were made as follows: active = growth percent below 10; inactive = the rest.
Assays:
Experiment in all cases: NCI-60 one-dose screen, 48 h (100 = growth as untreated, 0 = no growth, -100 = all killed)
NCI-H23 lung = settings: 10 µM unless noted
NCI-H322M lung = settings: 10 µM unless noted
HOP-62 NSCLC = settings: 10 µM unless noted
NCI-H522 lung = settings: 10 µM unless noted
COLO 205 colon = settings: 10 µM
K-562 leukemia = settings: 10 µM unless noted
MALME-3M melanoma = settings: 10 µM unless noted
SK-MEL-2 melanoma = settings: 10 µM unless noted
ACHN renal = settings: 10 µM unless noted
A498 renal = settings: 10 µM unless noted
IGROV1 ovarian = settings: 10 µM
HS 578T breast = settings: 10 µM unless noted
SF-295 CNS = settings: 10 µM unless noted
U251 CNS = settings: 10 µM unless noted
EKVX NSCLC = settings: 10 µM unless noted
SN12C renal = settings: 10 µM unless noted
CCRF-CEM leukemia = settings: 10 µM unless noted
RPMI-8226 leukemia = settings: 10 µM unless noted
NCI-H226 lung = settings: 10 µM unless noted

Measured: growth

COC[CH2][Hg][C]#[C][Hg][CH2]COC
inactive: NCI-H23 lung 71% | NCI-H322M lung 116% | HOP-62 NSCLC 98.5% | NCI-H522 lung 96.9% | COLO 205 colon 100% | K-562 leukemia 96.7% | MALME-3M melanoma 104% | SK-MEL-2 melanoma 41.9% | ACHN renal 98.7% | A498 renal 103% | IGROV1 ovarian 80.2% | HS 578T breast 85.3%

Cn1cnnc1[S-].[Au+].c1ccc([PH+](c2ccccc2)c2ccccc2)cc1
active: NCI-H522 lung -75% | COLO 205 colon -10% | K-562 leukemia 1.84% | MALME-3M melanoma -38.1% | U251 CNS -43.1% | SK-MEL-2 melanoma 0.754% | CCRF-CEM leukemia 1.22% | RPMI-8226 leukemia -3.32% | IGROV1 ovarian -1.4%
inactive: NCI-H23 lung 15.8% | NCI-H322M lung 89% | HOP-62 NSCLC 25.1% | SF-295 CNS 78.8% | EKVX NSCLC 60.7% | SN12C renal 15.9% | A498 renal 64.7% | HS 578T breast 49.2%

CCOP(=O)(OCC)Oc1ccc(Sc2ccc(OP(=O)(OCC)OCC)cc2)cc1
inactive: NCI-H226 lung 101% | HOP-62 NSCLC 93.2% | NCI-H522 lung 91.2% | COLO 205 colon 110% | K-562 leukemia 102% | MALME-3M melanoma 93.5% | SF-295 CNS 97.5% | SK-MEL-2 melanoma 94% | SN12C renal 101% | A498 renal 85.2% | CCRF-CEM leukemia 86.3% | RPMI-8226 leukemia 90% | IGROV1 ovarian 98% | HS 578T breast 109%

COc1ccc(CN2CCN(Cc3ccccc3)CC2)c(O)c1
inactive: NCI-H23 lung 94.8% | HOP-62 NSCLC 93.4% | NCI-H522 lung 71.9% | COLO 205 colon 95.5% | K-562 leukemia 74.3% | MALME-3M melanoma 98.4% | SF-295 CNS 99.8% | U251 CNS 95.1% | SK-MEL-2 melanoma 89.9% | ACHN renal 87.5% | A498 renal 95.5% | CCRF-CEM leukemia 87.1% | RPMI-8226 leukemia 77.1% | IGROV1 ovarian 91.3% | HS 578T breast 102%

CNC(=O)Oc1ccccc1-c1ccccc1
inactive: NCI-H226 lung 113% | HOP-62 NSCLC 103% | NCI-H522 lung 85.9% | COLO 205 colon 113% | K-562 leukemia 99.6% | MALME-3M melanoma 102% | SF-295 CNS 94.5% | SK-MEL-2 melanoma 76.3% | SN12C renal 106% | ACHN renal 108% | A498 renal 93.2% | CCRF-CEM leukemia 94.1% | RPMI-8226 leukemia 99.4% | IGROV1 ovarian 99.3% | HS 578T breast 107%

N#CC(C#N)=Cc1ccc2ccccc2c1
inactive: NCI-H23 lung 100% | NCI-H226 lung 106% | HOP-62 NSCLC 113% | NCI-H522 lung 96.7% | K-562 leukemia 102% | SF-295 CNS 111% | U251 CNS 104% | SK-MEL-2 melanoma 102% | EKVX NSCLC 121% | SN12C renal 111% | ACHN renal 107% | CCRF-CEM leukemia 93.3% | RPMI-8226 leukemia 90.3%

CCC[CH2][Sn]1([CH2]CCC)[O]C(=O)c2cccc([N+](=O)[O-])c2C(=O)[O]1
active: NCI-H226 lung -83.1% | HOP-62 NSCLC -90.7% | NCI-H522 lung -94.8% | COLO 205 colon -97.1% | K-562 leukemia -12.3% | MALME-3M melanoma -88.4% | SF-295 CNS -36.9% | SK-MEL-2 melanoma -92% | SN12C renal -83.4% | ACHN renal -100% | A498 renal -94.5% | CCRF-CEM leukemia -47.7% | RPMI-8226 leukemia -40.5% | IGROV1 ovarian -76% | HS 578T breast -11.6%

CCOc1c(Cl)cc(CNC(C)C(O)c2ccccc2)cc1OC (stereo not given)
inactive: NCI-H23 lung 80.4% | NCI-H322M lung 92% | HOP-62 NSCLC 73.3% | NCI-H522 lung 69.1% | K-562 leukemia 13.9% | MALME-3M melanoma 46.9% | SF-295 CNS 48.4% | SN12C renal 79.8% | ACHN renal 76.8% | A498 renal 32.9% | CCRF-CEM leukemia 77.7% | RPMI-8226 leukemia 71.7% | IGROV1 ovarian 66% | HS 578T breast 67.5%

Cc1nnc([S-])s1.[Au+].c1ccc([PH+](c2ccccc2)c2ccccc2)cc1
inactive: NCI-H23 lung 12.2% | NCI-H322M lung 84.2% | HOP-62 NSCLC 28.2% | SF-295 CNS 75% | EKVX NSCLC 56.4% | A498 renal 25.1% | HS 578T breast 30.8%
active: NCI-H522 lung -75.3% | COLO 205 colon -31.7% | K-562 leukemia 1.12% | MALME-3M melanoma -61.6% | U251 CNS -59.9% | SK-MEL-2 melanoma -12.2% | SN12C renal 6.71% | RPMI-8226 leukemia -1.82% | IGROV1 ovarian -25.4%

OC1CCCCC1N1CCC(c2ccccc2)CC1 (stereo not given)
inactive: NCI-H23 lung 100% | NCI-H226 lung 114% | COLO 205 colon 107% | MALME-3M melanoma 103% | SF-295 CNS 98.5% | U251 CNS 105% | EKVX NSCLC 104% | SN12C renal 109% | ACHN renal 109% | A498 renal 89.4% | CCRF-CEM leukemia 99.2% | RPMI-8226 leukemia 107% | IGROV1 ovarian 112% | HS 578T breast 108%

— PubChem BioAssay (NCI)
